About 83,000 compounds went through this panel and 20% of them were active in at least one assay; those are over-represented in the sample as a whole.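 Note: values are percent growth. 100 is the growth of untreated cells, values between 100 and 0 indicate rising inhibition; between -100 and 0 indicates cell death.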 Activity calls are given as the source filed them. The calls were made as follows: active = growth percent below 10; inactive = the rest.
Test system: MDA-MB-468 breast
Assay: NCI-60 one-dose screen, 48 h (100 = growth as untreated, 0 = no growth, -100 = all killed)
Settings: 10 µM unless noted

Row | SMILES | growth
1 | CCOC(=O)n1cc(-c2nonc2-c2cn(C)c3ccccc23)c2ccccc21 | 13.1% (inactive)
2 | C=C1C(=O)O[C@H]2[C@H]1CC/C(COC(=O)NCc1ccc(Cn3c(=O)sn(CCI)c3=O)cc1)=C\CC[C@@]1(C)O[C@@H]21 | -37.1% (active)
3 | N=C(N)c1ccc(-c2ccc(-c3ccc(Cl)c(Cl)c3)s2)nc1 | -65.4% (active)
4 | CCOC(=O)c1ccc2c(c1)c1c(C)c3cccnc3c(C)c1n2C | 64.4% (inactive)
5 | O=C1c2cccnc2C(=O)c2c1c(C(=O)NCCn1ccnc1)c1ccccn21 | -6.68% (active)
6 | C=C(C)[C@@H]1CC[C@]2(C(=O)N[C@H](CO)Cc3ccccc3)CC[C@]3(C)[C@H](CC[C@@H]4[C@@]5(C)CCCNC(C)(C)[C@@H]5CC[C@]43C)[C@@H]12 | -90.5% (active)
7 | COc1ccc(-c2cc(C(=O)N=Nc3c(O)[nH]c4ccccc34)no2)cc1 | 106% (inactive)
8 | C=CCn1c(C)nc2cc(Nc3nc(Cl)nc4ccccc34)ccc21 | 83.7% (inactive)
9 | COc1ccc(CC(C#N)c2cc3ccccc3[nH]2)cc1 (stereo not given) | 89.6% (inactive)
10 | CCOC(=O)c1c(Nc2ccccc2)nn2c(-c3ccc(OC)cc3)ccnc12 | 91.1% (inactive)
11 | N[C@@H]1CCCN(c2c(/C=C3\SC(=O)NC3=O)cccc2-c2ccccc2)C1 | 55.8% (inactive)
12 | CCOC(=O)c1cnc2ccc(Cl)cc2c1NCCCN(C)C | -31.3% (active)
13 | CCOC(=O)c1nnn(-c2ccccc2)c1C1=CN(C)CCC1 | 120% (inactive)
14 | CCOC(=O)C(=Cc1ccccc1F)C(=O)OCC | 76.7% (inactive)
15 | NC(=O)CCCN1C/C(=C\c2ccccc2)C(=O)c2ccccc21 | 90.8% (inactive)
16 | CCCCCC/C=C1\CCC(CN2CCCC2)C1=O (stereo not given) | 73.2% (inactive)
17 | O=C1OC(c2nc3ccccc3s2)=C/C1=C\c1ccc(O)cc1 | 114% (inactive)
18 | CCCCCCCCCCCCCCCCCC(=O)NCCNC(=O)CCCCCCCCCCCCCCCCC | 102% (inactive)
19 | COc1cc(-n2cc(-c3cc(O)c(C/C=C(\C)CCC=C(C)C)c(O)c3)nn2)cc2c1O[C@]1(C)CC[C@@H](O)C(C)(C)[C@H]1C2 | -14.6% (active)
20 | COc1cc(C(O)C2C(=O)OCC2C2(c3ccc4c(c3)OCO4)SCCCS2)cc(OC)c1OC (stereo not given) | 92.2% (inactive)

Row | SMILES | growth
21 | COc1ccc(NC(=O)c2sc3c(=O)[nH]c(C(F)(F)F)nc3c2C)cc1 | 131% (inactive)
22 | CC(=S)NC(=O)C(=O)/C=C1/NC(=O)C(=O)S1 | 102% (inactive)
23 | CC12OC(CC(O)C1O)n1c3ccccc3c3c4c(c5c6ccccc6n2c5c31)C(=O)N(CCN1CCCC1)C4=O (stereo not given) | 3.48% (active)
24 | CC(C(=O)n1cc(-c2ccccc2)c(-c2ccccc2)c1)c1ccccc1 (stereo not given) | 104% (inactive)
25 | CC/C(=C(\c1ccc(O)cc1)c1ccc(OCCN(C)CCN(C)C(=O)CCC(=O)c2c(C)[nH]c(/C=C3\N=C(c4ccc[nH]4)C=C3OC)c2C)cc1)c1ccccc1 | 65.9% (inactive)
26 | COc1ccc(C(O)c2cc3c(N)c(C(=O)Nc4cccc(Cl)c4)sc3nc2C)cc1 (stereo not given) | 22.4% (inactive)
27 | CC(=O)O[C@]1(C(C)=O)CCC2C3C[C@H](C)C4=CC(=O)CC[C@]4(C)C3CC[C@@]21C (stereo not given in full) | 86.4% (inactive)
28 | Oc1ccc(Cl)cc1Cc1cc(Cl)ccc1O | 19.2% (inactive)
29 | O=C(NNc1nc2cc(F)ccc2n2c(CN3CCOCC3)ccc12)c1ccccc1 | -27.9% (active)
30 | CCn1c(=S)[nH]c2c(=O)n(C)c(=O)n(C)c21 | 100% (inactive)
31 | CCOC(=O)c1cnn2c(-c3ccc(Cl)cc3)nc(NCc3ccccc3)nc12 | 84.8% (inactive)
32 | O=C(Nc1ccc(Oc2cccc(Cl)c2)c(Cl)c1)c1cccnc1 | -9.21% (active)
33 | O=C(O)Cc1cccc2ccccc12 | 121% (inactive)
34 | Clc1nc2ccccc2nc1-c1nnc(C2CCCCC2)o1 | 7.71% (active)
35 | COc1ccc(O)c(-c2cc(-c3ccccc3)c(C#N)c(=O)[nH]2)c1 | 92.8% (inactive)
36 | COc1cc(NC(C)CCCNC(=O)CCC(=O)NCCCNCCCCCCCCNCCCNC(=O)CCC(=O)NCCCC(C)Nc2cc(OC)cc3cccnc23)c2ncccc2c1 (stereo not given) | 16.8% (inactive)
37 | O=NN(CCCl)C(=O)Nc1ccc(NC(=O)N(CCCl)N=O)cc1 | 96.4% (inactive)
38 | COc1cccc2cc(-c3cc4ccccc4[nH]3)c(=NC(=O)c3ccc(Cl)cc3)oc12 | 75% (inactive)
39 | CC(C)(C)CC(C)(C)c1ccc(OCCO)cc1 | 113% (inactive)
40 | Cc1c(C)c2c(c(C)c1OCC(=O)O)CC[C@@](C)(CCC[C@@H](C)CCC[C@@H](C)CCCC(C)C)O2 | 0.25% [50 µM] (active)
